A selection: hits, their analogues and other compounds. The true share with any hit is near 5.9%.
rCAG RNA binder: binders of r(CAG) RNA repeats, primary screen, biochemical, fluorescence. r(CAG) RNA repeat, TO-PRO-1 dye displacement fluorescence. inhibition, % at 3 µM. 1.3% of 370,000 active;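 active = inhibition above the plate cutoff, the mean of all test compounds on that plate plus 3 SD, cut at about 35% in these data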;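 also: higher means more dye released from RNA so lower well fluorescence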
ABHD5-PLIN5 inh: ABHD5-PLIN5 interaction inhibitors, primary screen, cell lysate, split luciferase complementation, luminescence; 0.78% of 360,000 active; Perilipin-5 (Homo sapiens) + 1-acylglycerol-3-phosphate O-acyltransferase ABHD5 (Homo …; inhibition, % at 4 µM; AID 602281, 2012; Split G. princeps luciferase complementation, 4 h;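 active = inhibition above the mean inhibition across every tested compound plus 3 SD, cut at about 22% in these data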
PRMT1 FP inh: PRMT1 methyltransferase inhibitors, primary screen, biochemical, fluorescence polarization. Protein arginine N-methyltransferase 1 (Homo sapiens), Q99873. recombinant PRMT1, activity-based probe fluorescence polarization. 1.3% of 370,000 active. AID 652257, 2013. inhibition, % at 2.79 µM;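 active = inhibition above about 21% made by adding two undisclosed values, limit read from the data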
Target sequence (Q99873 whole entry, looked up): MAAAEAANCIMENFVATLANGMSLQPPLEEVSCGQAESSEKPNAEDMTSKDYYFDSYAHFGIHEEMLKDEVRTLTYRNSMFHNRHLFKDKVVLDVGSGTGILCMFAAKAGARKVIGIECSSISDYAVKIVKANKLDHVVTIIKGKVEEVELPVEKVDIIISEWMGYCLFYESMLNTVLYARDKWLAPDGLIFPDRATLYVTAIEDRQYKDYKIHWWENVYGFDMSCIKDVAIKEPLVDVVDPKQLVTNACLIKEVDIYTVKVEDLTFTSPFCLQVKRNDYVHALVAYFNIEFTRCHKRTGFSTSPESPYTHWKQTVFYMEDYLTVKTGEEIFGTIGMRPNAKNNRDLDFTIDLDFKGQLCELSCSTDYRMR
LANA-H2A inh: blockers of LANA interaction with H2A/H2B – biochemical, FP readout, HTS, primary screen | Protein LANA1 (Human herpesvirus 8 type P (isolate GK18)), Q9QR71 | inhibition, % (concentration not given with the values) | 0.6% of 320,000 active | cell-free LANA-H2A/H2B peptide, fluorescence polarization; in the data active = inhibition mostly above about 10%, no sharp cut-off; inactive = mostly below about 6.7%
Rtt109 Vps75: inhibitors of C. albicans Rtt109/Vps75 HAT, primary screen, biochemical, ThioGlo CoA-SH fluorescence, plate reader | 0.16% of 330,000 active | purified Rtt109/Vps75, 4 h | AID 540336, 2011 | inhibition, % at 34.9 µM;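 active = inhibition of at least 50% in every replicate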
ALR inh: inhibitors of human ALR sulfhydryl oxidase, primary screen, biochemical, H2O2 detection, HRP-luminol luminescence, single point | inhibition, % (test concentration not listed) | purified ALR, DTT oxidation | AID 485317, 2010 | 3.8% of 290,000 active | FAD-linked sulfhydryl oxidase ALR (Homo sapiens), P55789;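 active = mean replicate inhibition above about 79%, with every replicate also reaching it, limit read from the data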
rCAG bind conf: small molecules binding CAG repeat RNA – biochemical, fluorescence, confirmation; AID 652065, 2013; shares compounds with rCAG RNA binder; r(CAG) RNA repeat, TO-PRO-1 dye displacement fluorescence; inhibition, % at 3 µM; 70% of 4,300 active;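 active = inhibition above a per-plate cutoff, the mean inhibition of sample wells plus 3 SD, cut at about 35% in these data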;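 also: loss of TO-PRO-1 fluorescence as compound displaces dye from 1x1 AA loop RNA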
dCAG dye counter: displacement of TO-PRO-1 from CAG DNA duplex, counter-screen for rCAG RNA repeat binder project, biochemical, fluorescence, TO-PRO-1 dye, d(CAG) DNA oligo | shares compounds with rCAG RNA binder | d(CAG) DNA oligo TO-PRO-1 dye displacement | 94% of 4,300 active | inhibition, % at 3 µM;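 active = inhibition above its plate's cutoff, the mean test-well inhibition plus 3 SD, cut at about 4.8% in these data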;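 also: hits displace the dye from DNA and so lower well fluorescence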
dCAG dye DR: inhibitors of DNA CAG/GTC TO-PRO-1 complex, dose response, counter-screen for rCAG RNA repeat binder project, biochemical, fluorescence, TO-PRO-1 dye; AID 686960, 2013; shares compounds with rCAG RNA binder; DNA CAG/GTC duplex TO-PRO-1 dye displacement fluorescence; IC50, µM; 20% of 250 active; in the data active = IC50 below about 10 µM
Of the large screens only hits and unclear results are named; the others gave an inactive call (follow-up assays come after a bar, where shown).

CNC(=O)CCc1nc(-c2ccc(C(C)C)cc2)no1	none (no result: rCAG RNA binder, ABHD5-PLIN5 inh, LANA-H2A inh, Rtt109 Vps75, ALR inh)
CC(=O)c1cc2cccc(OC3(C)CCN(Cc4ccc5ccccc5c4)C3)c2o1 (stereo not drawn)	none (no result: LANA-H2A inh, Rtt109 Vps75, ALR inh)
COc1ccc(Cl)cc1NC(=O)C(C)OC(=O)c1ccc(NS(=O)(=O)c2ccc3[nH]c(=O)[nH]c3c2)cc1 (stereo not drawn)	rCAG RNA binder 39 | rCAG bind conf 49 | dCAG dye counter 17
CCN(CC)c1nc(N)c2c(N)n(-c3ccccc3C)c(=S)c(C#N)c2c1C#N	rCAG RNA binder 97.5 | rCAG bind conf 92.5 | dCAG dye counter 69.0
O=C(N/N=C/c1cc(Br)c(O)c(Br)c1)c1cc2c(ccc3ccccc32)o1	rCAG RNA binder 96 | rCAG bind conf 78 | dCAG dye counter 46
Cc1ccc(OCC(=O)N/N=C\c2ccc(C)o2)c(C)c1	none
Cc1cccc(N2CCN(C(=O)c3c(-c4ccccc4Cl)noc3C)CC2)c1C	none
CCOC(=O)c1c(CC(C)C)csc1NC(=O)c1ccccc1C(=O)O	rCAG RNA binder 47 | rCAG bind conf 45 | dCAG dye counter 12
Cc1ccc(S(=O)(=O)Oc2ccc(/C=C(/NC(=O)c3ccccc3)C(=O)O)cc2)cc1	rCAG RNA binder 40 | rCAG bind conf 37 | dCAG dye counter 9.3
COc1ccc(C)cc1Nc1nc(-c2c[nH]c3ccccc23)cs1	rCAG RNA binder 37 (no result: Rtt109 Vps75, ALR inh) | rCAG bind conf inactive | dCAG dye counter 12
COc1cccc(S(=O)(=O)N(C)C[C@@H]2Oc3ncc(Br)cc3C(=O)N([C@H](C)CO)C[C@@H]2C)c1	none (no result: ABHD5-PLIN5 inh, LANA-H2A inh, Rtt109 Vps75, ALR inh)
COc1ccc(C(=O)NNC(=S)NC(=O)c2ccco2)cc1	none
CCOC(=O)c1c(NC(=O)C2C3C=CC(C3)C2C(=O)O)sc2c1CCCC2 (stereo not drawn)	rCAG RNA binder 37 | rCAG bind conf 50 | dCAG dye counter 11 | dCAG dye DR inactive
Cc1nn(-c2ccccc2)c(C)c1/C=N/NC(=O)c1ccccc1NS(=O)(=O)c1cccs1	rCAG RNA binder 61.7 | rCAG bind conf 60.4 | dCAG dye counter 21.3
CCOC(=O)c1ccccc1-c1csc(NS(=O)(=O)c2ccc(Cl)cc2)n1	rCAG RNA binder 76 | rCAG bind conf 70 | dCAG dye counter 33 | dCAG dye DR inactive
O=C(CN1C(=O)/C(=C2/SC(=S)N(CCS(=O)(=O)O)C2=O)c2ccccc21)Nc1cccc(C(F)(F)F)c1	rCAG RNA binder 91.5 | rCAG bind conf 93.8 | dCAG dye counter 77.6
Cc1nnc2sc(SCc3ccccc3)nn2c1=O	none (no result: rCAG RNA binder, ABHD5-PLIN5 inh, PRMT1 FP inh, Rtt109 Vps75)

Assay outcomes: PubChem, several laboratories
